Hit rate of the full screen: of about 48,000 compounds, about 13,000 (27%) showed an effect of 50% or more. The list shows a part of the results.
What follows are compounds tested on Wolbachia pipientis (assay: Anti-Wolbachia Cell-Based Screen). Details: 5 µM.
Type: functional
Parameters: scale not given: in the data most compounds retested in dose-response had high values

Compound | Percent Effect [%]
CC(C)N1CCCC(C(=O)N2CCN(c3cccc(C(=O)O)c3)CC2)C1 (stereo not drawn) | 107.1
COc1cc(NCCNC(=O)c2cscc2C)cc(OC)c1 | -3.159
CCc1cc(NCC(N)=O)nc(N2CCCCC2)n1 | 3.256
Cc1occc1C(=O)NCc1ccc(N2CCCC(C(N)=O)C2)cc1 (stereo not drawn) | -5.63
Cc1ccccc1Cc1nc(CSc2nnc(N)n2C)no1 | 3.092
CN(CCOc1ccc(F)cc1)S(=O)(=O)N1CCOCC1 | -1.618
CCOC(=O)C1CCCN(c2nccc(-n3nc(C)cc3C)n2)C1 (stereo not drawn) | 112.5
CCC(NC(=O)c1nn(C)cc1C(=O)O)c1ccc(C)cc1C (stereo not drawn) | 113.8
O=C(c1n[nH]cc1Cl)N1CCCC(n2nnc3cc(F)ccc32)C1 (stereo not drawn) | 121.3
Cc1noc(C(C)N2CCN(CCc3ccncc3)CC2)n1 (stereo not drawn) | -4.658
Cc1nn(CCO)c(C)c1CNC1CCC(C)(C)c2ccccc21 (stereo not drawn) | -8.145
O=C(O)C(F)(F)F.O=C(O)C(F)(F)F.O=C(O)C(F)(F)F.c1ccc(Cn2cc3c(n2)C(CNCc2ccco2)OCC3)nc1 (stereo not drawn) | -0.4855
OC1(CNCc2ccc(F)c(C(F)(F)F)c2)CCOC1 (stereo not drawn) | -11.97
c1ccc2[nH]c(C3CCN(Cc4noc(C5CC5)n4)CC3)cc2c1 | -4.924
O=C(Cc1ccsc1)N1CCCCC1c1ccn2ccnc2n1 (stereo not drawn) | 73.59
Cn1c(N)nnc1SCc1ccc(Cl)cc1Br | -13.54
CCN1CCC(Cn2ccc3ccc(C(=O)OC)cc3c2=O)C1 (stereo not drawn) | -7.454
CN(C)C(=O)N1C[C@H]2CC[C@@H]1CN(C1Cc3ccccc3C1)C2 | 7.395
Cc1ccc(N2C[C@@H]3CN(C(=O)c4ccccc4)CCO[C@@H]3C2)nn1.O=C(O)C(F)(F)F | -9.523
O=C(NCc1ccccc1-n1cccn1)N1CCN2CCCCC2C1 (stereo not drawn) | -0.3123
COc1ccccc1CN1C(=O)O[C@@H]2CN(S(=O)(=O)N(C)C)C[C@@H]21 | -2.255
O=c1[nH]c(-c2ccc(Cl)cc2)nc2c1CCNC2 | -17.05
CCCc1nc(C)c(CNc2nc(C)nc3oc(C)nc23)s1 | 10.41
CC(NC(=O)NCCCN(C)C)c1ccc2c(c1)CCC(=O)N2 (stereo not drawn) | 1.464
CNC(=O)C(C)NC(=O)c1cc(COc2ccc(OC)cc2Cl)[nH]n1 (stereo not drawn) | -6.822

Compound | Percent Effect [%]
CCn1nc2c(cc1=O)CN(CCOc1ccc(C#N)cc1)CC2 | 2.029
CC1COCCN1C(=O)c1ccc(=O)n(Cc2ccccc2)n1 (stereo not drawn) | -2.389
CCNc1ncc(C(=O)NC(CCN(C)C)c2ccccc2)cn1 (stereo not drawn) | 13.66
O=C1CSc2ccccc2N1CC(=O)N1CCCCC1c1nccs1 (stereo not drawn) | 2.391
Cc1cccc(N2CCN(CCCNC(=O)c3nccn3C)CC2)c1 | 29.8
COc1cccc([C@H]2CN(CCCS(=O)(=O)N(C)C)C[C@@H]2N)c1 | -12.77
CC(C)(N)C(=O)N1CCC(c2nccnc2Oc2cccc(F)c2)CC1 | 92.95
CCCc1nc(N(C)CCN2CCCCCC2)c2cnn(C)c2n1 | 11.67
COCCn1cnnc1CCn1ccnc1-c1ccccc1Cl | -5.954
CC(NC(N)=O)C(=O)NCc1ccnc(Oc2ccc(F)cc2)c1 (stereo not drawn) | -14.04
CSc1ccc(C(=O)N2C[C@H]3CC[C@@H]2CN(Cc2ccccc2)C3)cc1 | 17.05
COc1ccccc1CNC(=O)N1CCCC(c2nncn2C)C1 (stereo not drawn) | -1.227
Cc1cc(C)n(-c2ccc(C(=O)NCC(CO)Cc3cccs3)cc2)n1 (stereo not drawn) | 87.25
c1csc(-c2noc(COCC3CCCO3)n2)c1 (stereo not drawn) | 0.9659
CCn1cc(CNc2ccc3nccnc3c2)cn1 | 0.1341
Cc1nc(O)cc(C2CCN(C(=O)c3ccsc3)CC2)n1 | -4.98
Cc1cc(C(=O)NC(C)CC(=O)c2cccs2)n(C)n1 (stereo not drawn) | 104.4
COC(=O)c1cc(NC2CCN(CC(F)(F)F)C2=O)ccc1C (stereo not drawn) | 1.107
O=C(Cn1c(=O)n(Cc2ccco2)c2ncccc21)Nc1ccccn1 | -4.791
CN(C)C(=O)CN1CCCC1c1nccnc1Nc1ccccn1 (stereo not drawn) | 99.96
Cc1cnc(CN2CCCCC2c2nc(-c3ccccc3)no2)cn1 (stereo not drawn) | 19.76
Cn1ccnc1CC1CCCN(C(=O)Nc2cccn(C)c2=O)C1 (stereo not drawn) | -3.094
CSc1ccc(C(=O)N2CC(=O)N(Cc3ccccc3)CC(O)C2)cc1 (stereo not drawn) | 97.14
CCn1cc(CN(C)C(=O)C(c2ccccc2C)N(C)C)cn1 (stereo not drawn) | 1.037
c1cnc(N2CCC(OCCN3CCCCC3)C2)nc1 (stereo not drawn) | 7.193

Compound | Percent Effect [%]
CN(C)C(=O)c1cn[nH]c1C1CCCN1Cc1c[nH]cn1 (stereo not drawn) | 119.4
CSCC(C)(O)CNc1ncccc1I (stereo not drawn) | 15.53
COc1ccc(S(=O)(=O)NCCn2cnc(C)cc2=O)cc1C | 93.11
CCc1nnsc1C(=O)N1CCCN(Cc2ccccc2)CC1 | -10.59
Cc1ncsc1CCC(=O)NC1CCN(Cc2cccs2)CC1 | 5.127
CCC(C)Oc1cc(C(=O)Nc2nnc(C(C)C)[nH]2)ccn1 (stereo not drawn) | -13.47
Cc1cc2ncn(C[C@]3(O)CCCN4CCCC[C@@H]43)c2cc1C | 111.8
Cc1ncc(C(=O)NC2CCN(CCOc3ccc(Br)cc3)CC2)s1 | -10.45
Cc1nc(C(C)C)sc1C(=O)N1CCC(C(N)=O)CC1 | 81.6
CCO[C@@H]1CC[C@H]2[C@H]1OCCN2C(=O)c1nn(C)c2ccccc12 | 106.4
CCn1c(CC2CCN(C(=O)c3cc(CC(C)C)on3)CC2)n[nH]c1=O | 3.496
Cc1nn(C)cc1NC(=O)CC1CCN(CCc2ccccc2)CC1 | 168.6
CC(C)[C@H]1CN(C2Cc3ccccc3C2)C[C@@H]1NS(=O)(=O)N(C)C | -3.523
Cc1ccccc1CN1CCCN(CCN2CCOC2=O)CC1 | 6.019
Cc1ccc2c(c1)c(CNC(=O)C1CCN(C(C)C)CC1)nn2C | -24.27
O=C1NCc2ccccc2CC12CCN(Cc1c(F)cccc1Cl)C2 (stereo not drawn) | 159.3
Cc1nc([C@H]2C[C@@H]3CCN(C(=O)c4ccnnc4)C[C@H]3O2)sc1C | -5.019
COC(=O)CC1CCCCN1CC(=O)NCCc1ccc(F)cc1 (stereo not drawn) | 106.1
Cc1cccc(-c2nc(CN3CCc4cnc(C)nc4C3)no2)c1 | 0.7919
COCC(=O)NCc1cc(=O)n2c(n1)CN(C)CCC2.O=C(O)C(F)(F)F | 104.3
O=C(c1cccc(C(F)(F)F)c1)N1CC(=O)N(C2CCC2)CC(O)C1 (stereo not drawn) | 119.9
Cc1ccc(CN2CCc3onc(C(=O)NC(C)C)c3C2)o1.O=C(O)C(F)(F)F | 106.2
O=C(c1cccc(F)c1)N1C[C@H]2CCCC(OCc3cccnc3)[C@H]2C1 (stereo partly drawn) | 7.164
CC(C)c1cc(C(=O)N2C[C@H]3CC[C@@H]2CN(Cc2cscn2)C3)no1 | -2.131
Cc1nnc(SCC(=O)N2CCc3[nH]nc(C4CCC4)c3C2)o1 | -25.51

Compound | Percent Effect [%]
Cc1ncsc1C(=O)NCCSCc1cccs1 | -6.016
Cc1ccc([C@@H]2CN(C(=O)c3ccsc3)C[C@H]2NC(=O)C2CC2)cc1 | -0.5207
O=S(=O)(Nc1ccccn1)c1cc(Cl)cc2c1OCC2 | -2.666
O=c1[nH]c(-c2ccncc2)ncc1-c1ccnc(NC2CC2)n1 | 114.3
Cc1noc(-c2ccnc(N3CCN(C4CCOCC4)CC3)c2)n1 | 8.096
COc1ccccc1C(O)Cn1cc(C(=O)NCc2ccco2)nn1 (stereo not drawn) | -0.6679
COCCNC(=O)[C@@H]1C[C@H]2[C@H](CCN2c2cc(OC)ncn2)O1 | 102.9
CCCc1ccc(C(=O)N2CCc3c(nc(N(C)C)[nH]c3=O)C2)cc1 | 0.7341
CC(=O)Nc1cc(F)c(S(=O)(=O)N(C)CC2CCC2)c(F)c1 | 32.27
O=C(c1ccc[nH]1)N1CCCn2c(nnc2Cn2cccn2)C1 | 88.61
Cc1nc(CN2CCC3(CCN(c4cnn(C)c4)C3=O)C2)cs1.O=C(O)C(F)(F)F (stereo not drawn) | 109
CCCNS(=O)(=O)Cc1ccc(Br)cc1 | -14.67
CC(C)c1cc(C(=O)NCC2CCCN(C(C)C)C2)n(C)n1.Cl (stereo not drawn) | 153.6
COCC1CN(Cc2ccc(C)o2)Cc2cnn(CC3CCOCC3)c21.O=C(O)C(F)(F)F.O=C(O)C(F)(F)F (stereo not drawn) | 3.505
CCN(CC(=O)NC)S(=O)(=O)N1CCCCC1 | 6.131
CC(NC(=O)Nc1nccs1)c1cccnc1 (stereo not drawn) | -1.338
CC(C)(C)c1oc(C(N)=O)cc1CN1CCOC(C(F)(F)F)C1 (stereo not drawn) | -3.878
O=C(Nc1cccnc1)Nc1cccc(CN2CCC(O)CC2)c1 | -1.395
COc1ccccc1OCCCc1cc(C)nc(N)n1 | -105.6
O=C(C1SCCc2sccc21)N1CCC(O)CC1 (stereo not drawn) | -0.1428
Cc1nsc(NC(=O)NC2CCCN(C)C2)n1 (stereo not drawn) | -12.87
CC(C)N1CCC(c2nc3ccc(-c4ccnn4C)cn3n2)CC1.O=C(O)C(F)(F)F | 101.4
CCC(=O)N1CCC(Oc2ccc(C(=O)NCCN(C)C)cc2Cl)CC1 | 19.63
